# The supplement of paper PMC6992640
# ± gives the standard deviation of the averaged measurements.
# Key:
# Assay in all cases: cell viability (% of vehicle); higher = less cytotoxic
# Conditions in all cases: 10 µM; 72 h
# HCI01 = test system: HCI01 (cells of a triple-negative basal-like breast cancer xenograft)
# HCI03 = test system: HCI03 (cells of an ER-positive luminal breast cancer xenograft)
# HCI09 = test system: HCI09 (cells of a triple-negative luminal androgen receptor type breast cancer xenograft)
# HCI11 = test system: HCI11 (cells of an ER-positive luminal breast cancer xenograft)
# HCI13 = test system: HCI13 (cells of an ER-positive luminal breast cancer xenograft)
# HCI16 = test system: HCI16 (cells of a triple-negative basal-like breast cancer xenograft)
# UCD52 = test system: UCD52 (cells of a triple-negative basal-like breast cancer xenograft)
# WHIM2 = test system: WHIM2 (cells of a triple-negative basal-like breast cancer xenograft)
# WHIM30 = test system: WHIM30 (cells of a triple-negative basal-like breast cancer xenograft)
# 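Note: PDX cells carrying CMV promoter-driven luciferase, viability read as total photon flux per second by IVIS imaging following D-luciferin, vehicle control 0.1% DMSO.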
SMILES,cell viability (HCI01),cell viability (HCI03),cell viability (HCI09),cell viability (HCI11),cell viability (HCI13),cell viability (HCI16),cell viability (UCD52),cell viability (WHIM2),cell viability (WHIM30)
Nc1nc(F)nc2c1ncn2C1OC(CO)C(O)C1O (stereo unspecified) [Fludarabine],131 ± 27,134,103 ± 10,116,165 ± 10,171,105 ± 4,106 ± 2,121 ± 8.2
O=C1OC(C(O)CO)C(O)=C1O (stereo unspecified) [Vitamin C],76.9 ± 31,111,93.6 ± 11,84.3,90 ± 12,108,75 ± 3.8,113 ± 34,135 ± 5.2
CCc1cc(C(N)=S)ccn1 [Ethionamide],105 ± 11,111,100 ± 3.6,104,136 ± 15,100,82.3 ± 9.9,92.7 ± 8.7,98.5 ± 9.4
CC1c2cccc(O)c2C(O)=C2C(=O)C3(O)C(O)=C(C(N)=O)C(=O)C(N(C)C)C3C(O)C21.Cl (stereo unspecified) [Doxycycline hyclate],159 ± 22,109,94.8 ± 12,114,107 ± 5.1,134,111 ± 3.3,90.9 ± 9.3,173 ± 22
COC(=O)C1=C(C#N)NC(C)=C(C(=O)OC(C)C)C1c1cccc([N+](=O)[O-])c1 (stereo unspecified) [Nilvadipine],112 ± 8.1,125,77 ± 4.5,85.7,138 ± 29,101,70.2 ± 1.1,116 ± 12,83.4 ± 10
O=C([O-])c1ccccc1O.[Na+] [Sodium salicylate],96.1 ± 24,121,100 ± 7.2,91.4,107 ± 12,124,85.6 ± 3.5,89.1 ± 15,94.4 ± 3.4
O=C1NC([O-])=NC1(c1ccccc1)c1ccccc1.[Na+] [Phenytoin sodium],97.2 ± 10,142,96.6 ± 14,101,104 ± 9.4,114,91.6 ± 8.2,105 ± 7.8,118 ± 8.7
C[C@H](C(=O)O)c1ccc(-c2ccccc2)c(F)c1 [(S)-Flurbiprofen],109 ± 15,138,98.3 ± 21,78.6,98.7 ± 1.3,107,103 ± 2.4,103 ± 13,106 ± 5.7
O=c1ccc2ccccc2o1 [Coumarin],110 ± 15,145,99.9 ± 6.8,95,102 ± 7.2,128,93.3 ± 14,113 ± 4.4,114 ± 2.5
Nc1cccc2c1C(=O)N(C1CCC(=O)NC1=O)C2=O (stereo unspecified) [Pomalidomide (CC-4047)],122 ± 2,126,87.9 ± 2.9,108,91.9 ± 8.8,103,104 ± 3.8,73.9 ± 5.1,133.9 ± 0.79
O=C(O)Cc1ccccc1Nc1c(Cl)cccc1Cl [Diclofenac],92.9 ± 26,123,84.8 ± 15,96.8,114 ± 31,127,90.6 ± 16,87.4 ± 0.94,92.1 ± 4.7
Cc1cnc(NC(=O)C2=C(O)c3ccccc3S(=O)(=O)N2C)s1 [Meloxicam (Mobic)],104 ± 10,125,96.1 ± 18,102,124 ± 5,88.8,80.5 ± 6.5,94 ± 12,81.3 ± 13
CCCC1CC(C(=O)NC(C(C)Cl)C2OC(SC)C(O)C(O)C2O)N(C)C1.Cl (stereo unspecified) [Clindamycin HCl],101 ± 7.5,122,99.45 ± 0.17,104,88.2 ± 19,142,117 ± 2.3,106 ± 33,122 ± 2.6
O=c1oc2c(O)c(O)cc3c(=O)oc4c(O)c(O)cc1c4c23 [Ellagic acid],102 ± 15,144,100 ± 3,105,177 ± 43,125,103.5 ± 0.7,118 ± 11,115 ± 11
O=C(C1CCCCC1)N1CC(=O)N2CCc3ccccc3C2C1 (stereo unspecified) [Praziquantel],99.2 ± 15,132,94.6 ± 5.6,93.1,134 ± 17,112,96.7 ± 4.2,94 ± 20,114 ± 7.9
CCCC1CC(C(=O)NC(C(C)Cl)C2OC(SC)C(OP(=O)(O)O)C(O)C2O)N(C)C1 (stereo unspecified) [Clindamycin Phosphate],140 ± 73,112,75.6 ± 25,96.6,86.2 ± 30,89.1,73.2 ± 16,92.7 ± 20,83.5 ± 1.4
Cc1ccc(F)c(NC(=O)Nc2ccc(-c3cccc4[nH]nc(N)c34)cc2)c1 [Linifanib (ABT-869)],117 ± 45,165,54.2 ± 0.96,68.7,72 ± 2.6,120,92.18 ± 0.33,160 ± 47,139 ± 45
NCCC(O)C(=O)NC1CC(N)C(OC2OC(CN)C(O)C(O)C2O)C(O)C1OC1OC(CO)C(O)C(N)C1O (stereo unspecified) [Amikacin],93.2 ± 16,144,105 ± 22,95.3,106 ± 16,114,103 ± 11,86.1 ± 8.6,117 ± 2.6
Cc1noc(NS(=O)(=O)c2ccc(N)cc2)c1C [Sulfisoxazole],89.3 ± 28,121,94.4 ± 8.1,86.9,107 ± 2.8,112,99.8 ± 3.5,84.1 ± 8.8,117 ± 1.3
Cl.NC1=NCC2c3ccccc3Cc3ccccc3N12 (stereo unspecified) [Epinastine HCl],102 ± 1.5,94.8,82.5 ± 4.8,95.5,79.4 ± 1.9,118,79 ± 1.4,96.5 ± 8.4,89.3 ± 7

SMILES,cell viability (HCI01),cell viability (HCI03),cell viability (HCI09),cell viability (HCI11),cell viability (HCI13),cell viability (HCI16),cell viability (UCD52),cell viability (WHIM2),cell viability (WHIM30)
O=C([O-])c1cc(=O)c2c(OCC(O)COc3cccc4oc(C(=O)[O-])cc(=O)c34)cccc2o1.[Na+].[Na+] [Cromolyn sodium],136 ± 48,135,97.1 ± 3.8,71.8,102 ± 13,116,113 ± 5,134 ± 15,121 ± 4.5
CC(C)NCC(O)COc1cccc2ccccc12.Cl (stereo unspecified) [Propranolol HCl],109.73 ± 0.067,104,100 ± 15,84.5,97.8 ± 24,96.6,83.3 ± 4.4,83.3 ± 16,108 ± 7.8
NCC1CCC(C(=O)O)CC1 (stereo unspecified) [Tranexamic Acid],118 ± 7.2,116,94.6 ± 25,111,74.8 ± 0.96,102,92.2 ± 5,124 ± 17,111 ± 16
CCOC(=O)c1ncn2c1CN(C)C(=O)c1cc(F)ccc1-2 [Flumazenil],114 ± 6.3,106,89.6 ± 18,96.8,93.9 ± 2.9,92.5,118 ± 17,103 ± 7.5,142 ± 15
CCOC(=O)[C@H](CCc1ccccc1)N[C@@H](C)C(=O)N1[C@H](C(=O)O)C[C@H]2CCCC[C@@H]21 [Trandolapril],121 ± 2.9,148,115 ± 11,98.7,124 ± 12,130,112 ± 20,109 ± 14,174 ± 15
CCCCCCOC(=O)N=C(N)c1ccc(NCc2nc3cc(C(=O)N(CCC(=O)OCC)c4ccccn4)ccc3n2C)cc1,94.2 ± 9.6,124,105 ± 7.4,111,118 ± 7.9,107,91.9 ± 7.3,107 ± 32,116 ± 11
CCC1OC(=O)CC(O)C(C)C(OC2OC(C)C(O)C(N(C)C)C2O)C(CCN2CC(C)CC(C)C2)CC(C)C(=O)C=CC(C)=CC1COC1OC(C)C(O)C(OC)C1OC (stereo unspecified) [Tilmicosin],89.4 ± 32,116,82 ± 4.8,80.9,99.5 ± 6.4,102,77.7 ± 9.9,84.1 ± 3.9,97 ± 10
CN(N=O)C(=O)NC1C(O)OC(CO)C(O)C1O (stereo unspecified) [Streptozocin],105 ± 4.3,123,104 ± 6.3,99.5,89.38 ± 0.52,113,83.17 ± 0.58,85 ± 16,123.9 ± 1.1
O=C(CCc1ccc(O)cc1)c1c(O)cc(O)cc1OC1OC(CO)C(O)C(O)C1O (stereo unspecified) [Phloridzin],104 ± 31,123,98.1 ± 10,97.7,106 ± 6.1,115,105 ± 4.7,96.2 ± 9.1,97.2 ± 7.4
CCN1CCCC1CNC(=O)c1cc(S(=O)(=O)CC)c(N)cc1OC (stereo unspecified) [Amisulpride],189 ± 32,126,108 ± 14,100,82.7 ± 0.84,159,116 ± 15,122 ± 4,139 ± 2.1
Cc1cc(C)cc(OCC2CNC(=O)O2)c1 (stereo unspecified) [Metaxalone],100 ± 16,155,108.2 ± 0.2,100,120 ± 9.4,137,105 ± 6.4,111 ± 4.7,102 ± 3
CCn1cc(C(=O)O)c(=O)c2cc(F)c(N3CCNC(C)C3)c(F)c21.Cl (stereo unspecified) [Lomefloxacin HCl],97.5 ± 19,95.2,94.5 ± 7.8,96.1,76 ± 14,107,91.5 ± 2.9,83.75 ± 0.15,150 ± 10
NC(=O)c1ccc(I)c([N+](=O)[O-])c1 [Iniparib (BSI-201)],121 ± 21,198,123 ± 20,82.6,124 ± 31,106,114 ± 5.4,181 ± 22,129 ± 22
CN1CC(=O)N2[C@H](c3ccc4c(c3)OCO4)c3[nH]c4ccccc4c3C[C@@H]2C1=O [Tadalafil],108 ± 1.5,150,90 ± 22,141,95.7 ± 3.2,88.4,96.7 ± 12,112 ± 3,105 ± 16
NC1CN(c2c(F)cc3c(=O)c(C(=O)O)cn(C4CC4F)c3c2Cl)CC12CC2.O (stereo unspecified) [Sitafloxacin Hydrate],83.3 ± 48,95.5,111 ± 13,90.5,116.6 ± 0.93,122,88.8 ± 9.9,95.6 ± 27,119 ± 4.7
CC12CCC(O)CC1=CCC1C2CCC2(C)C(n3cnc4ccccc43)=CCC12 (stereo unspecified),119 ± 15,58.2,54.3 ± 41,76.2,103 ± 7.5,96.3,83.2 ± 4.1,118 ± 18,93.6 ± 13
Cl.Cl.Clc1ccc(Nc2nnc(Cc3ccncc3)c3ccccc23)cc1 [Vatalanib (PTK787) 2HCl],136 ± 53,104,54.7 ± 2.1,92.3,45.8 ± 8.3,76.5,55.4 ± 5,46 ± 19,93.2 ± 2.6
CN(C)NN=C1N=CN=C1C(N)=O [Dacarbazine],122 ± 9.3,92.9,110.4 ± 0.52,93.5,120 ± 16,82.7,107 ± 8,80.3 ± 24,118 ± 25
Cc1c(O)c(=O)ccn1C [Deferiprone],81 ± 3.5,102,83.6 ± 14,77.1,93 ± 5.8,102,85.8 ± 1.6,144 ± 12,89.2 ± 3.3
